Source: PubChem BioAssay AID1069 (NMMLSC, 2008)

experiment: activators of LNCaP cell differentiation, retest, confirmation, side scatter shift, flow cytometry (AID 1069); conditions: 4 d, side scatter shift, at 10 µM, stronger effect = higher value;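 further: LNCaP human prostate cancer cells in low-serum medium with charcoal-stripped FBS; percent of cells with raised granularity gated so DMSO controls show 10%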

Compared with COc1ccc(CCNC(=O)C2CCN(Cc3nc(-c4cccc(Cl)c4)oc3C)CC2)cc1OC, COc1ccc(CCNC(=O)C2CCN(Cc3nc(-c4ccccc4F)oc3C)CC2)cc1OC is lower in side scatter shift: 12.2% for the first, 8.85% for the second.

Going from CC(C)N1CCC2(CC1)N=C(c1ccc3c(c1)OCO3)CC(c1cc(Cl)ccc1O)N2 (stereo not drawn) to CCOC(=O)C1=C(C)N=c2s/c(=C\c3ccncc3)c(=O)n2C1c1ccc2c(c1)OCO2 (stereo not drawn), the side scatter shift falls from 18.8% to 6.4%.

Going from Cc1cc(=O)oc(C)c1C(=O)NCCCN1CCN(c2ccc(F)cc2)CC1 to O=C(NCCCN1CCN(c2cccc(Cl)c2)CC1)C1CCC(=O)N1Cc1ccccc1Cl (stereo not drawn), the side scatter shift rises from 5.05% to 11.4%.

Compared with CCOc1ccc(-n2cc(C(=O)N3CCC(C)CC3)c3cc(OC)c(OC)cc3c2=O)cc1, COc1cc2nc(N3CCN(C(=O)C4COc5ccccc5O4)CC3)nc(N)c2cc1OC (stereo not drawn) is higher in side scatter shift: 18.7% for the first, 55.2% for the second.

First: Cc1cc(O)c(-c2cc(C(=O)Nc3ccc(S(=O)(=O)N4CCOCC4)cc3)[nH]n2)cc1C
Second: CCOC(=O)C1CCN(S(=O)(=O)c2ccc(-c3nc4ccccc4s3)s2)CC1
The side scatter shift of the first is higher: 9.8% for the first, 7.85% for the second.

Compared with COc1ccc(N2CCN(c3oc(COc4ccccc4Cl)nc3C#N)CC2)cc1, CN1CCN(c2oc(COc3ccc(-c4ccccc4)cc3)nc2C#N)CC1 is higher in side scatter shift: 9.2% for the first, 10.8% for the second.

Compared with O=C(NCCCN1CCN(c2ccccc2F)CC1)C1CCC(=O)N1C1CCCCC1 (stereo not drawn), O=C(NCCCN1CCN(c2ccccc2F)CC1)C1CCC(=O)N1C1CCCC1 (stereo not drawn) is lower in side scatter shift: 4.05% for the first, 2.35% for the second.

Going from COc1ccc(-c2noc(CCC(=O)NCCCN3CCC(Cc4ccccc4)CC3)n2)cc1 to CCn1c(=O)cc(SCC(=O)NCCN2CCN(Cc3ccccc3)CC2)c2ccccc21, the side scatter shift falls from 28.6% to 6.85%.

Compared with CCn1c(C(=O)NCCCN2CCc3ccccc3C2)cc2sccc21, COC(=O)CN1CCN(C(=O)c2ccc(F)cc2)c2ccccc2C1 is lower in side scatter shift: 14.8% for the first, 3.1% for the second.

Compared with Cc1cc2c(=O)n(CC(=O)N3CCN(c4ccccc4)CC3)cnc2s1, O=C1CCCc2c1cc(C(=O)NC1CCSC1=O)c(=O)n2-c1ccccc1 (stereo not drawn) is lower in side scatter shift: 5.8% for the first, 4.8% for the second.

First: Cc1oc(-c2cccc(Cl)c2)nc1CN1CCCC(C(=O)NCc2ccco2)C1 (stereo not drawn)
Second: Cc1oc(-c2ccc(Cl)cc2)nc1CN1CCCC(C(=O)NCc2ccco2)C1 (stereo not drawn)
The side scatter shift of the first is lower: 5.55% for the first, 12.7% for the second.

Compared with O=C(NCCCN1CCN(c2ccccc2F)CC1)C1CCN(S(=O)(=O)N2CCOCC2)CC1, CCCS(=O)(=O)N1CCCC(C(=O)NCCCN2CCN(c3cccc(Cl)c3)CC2)C1 (stereo not drawn) is lower in side scatter shift: 7.2% for the first, 6.55% for the second.

Compared with Cc1nnc(NCc2n[nH]c(=O)c3ccccc23)c2ccccc12, CCOC(=O)c1ccc(-c2n[nH]c(=O)c3ccccc23)cc1 is lower in side scatter shift: 6.5% for the first, 3.3% for the second.

First: O=C1c2ccccc2C(Nc2ccc3c(c2)OCO3)N1Cc1ccc2c(c1)OCO2 (stereo not drawn)
Second: O=c1cc(-c2ccccc2)[nH]c2ccccc12
The side scatter shift of the first is lower: 6.65% for the first, 9.15% for the second.

Compared with CCOc1ccc(NC(=O)COc2nsnc2N2CCCCC2)cc1, Cc1ccccc1-c1nc(CN2CCC(C(=O)O)CC2)c(C)o1 is lower in side scatter shift: 6.35% for the first, 1.25% for the second.

Going from O=C(c1ccc(COCC(F)(F)F)o1)N1CCCCCC1 to O=C(NCc1ccc(Cl)cc1)c1noc2c1CCCC2, the side scatter shift falls from 4.95% to 3.3%.

Going from Cc1ccccc1-c1nc(CN2CCCC(C(=O)NCCCN3CCOCC3)C2)c(C)o1 (stereo not drawn) to Cc1ccccc1-c1nc(CN2CCC(C(=O)NCCCN3CCOCC3)CC2)c(C)o1, the side scatter shift rises from 12.8% to 13.4%.

Compared with CCn1c(=N)n(CC(O)COc2cccc(C)c2)c2ccccc21 (stereo not drawn), N=c1n(CCO)c2ccccc2n1CCOc1ccc(Cl)cc1Cl is lower in side scatter shift: 9.75% for the first, 8.75% for the second.

Going from Nc1ccc(-n2ccnc2)cc1 to COC(=O)c1ccccc1NC(=O)CN1CCC(n2nnc3cc(F)ccc32)CC1, the side scatter shift falls from 7.5% to 6.9%.
